# Shown are actives, neighbours in structure and some others; about 8.7% of the full set was active somewhere.
# Sfp PPTase inh – inhibitors of Bacillus subtilis Sfp phosphopantetheinyl transferase; Q9F4F7; Biochemical Sfp PPTase activity, qHTS; Potency, µM, for inactives: largest response in the series, negative = inhibition, usual class: inhibitors; 310,000 compounds, 3.5% hits;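 further: the enzyme is Sfp with the accession as filed and its product quenches rhodamine fluorescence; 0% = enzyme reaction without inhibitor and -100% = no enzyme wells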
#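 Fluorescence-quenching assay: 15 nM Sfp-PPTase preincubated 15 min at room temperature with compound, then 5 uM rhodamine-CoA and 12.5 uM BHQ-2-labelled YbbR peptide added. Fluorescence (ex 525/em 598 nm) read at start and after 30 min; difference gives rate.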
# JMJD2A Tudor – JMJD2A Tudor domain (human) inhibition | 390,000 compounds, 4.4% hits | Potency, µM (series often up to 114 µM), inactives show top-dose activity change, negative = inhibition, usual class: inhibitors | AID 504339 | AlphaScreen JMJD2A-Tudor / H3K4me3 peptide binding | O75164; further: on the % scale 0 is the no-effect control and ±100 the full control effect; nearly all actives have a fitted effect of over 50% in size
# HP1b chromo inh – blocks HP1-beta chromodomain binding to methylated histone tails. P83916. AlphaScreen HP1-beta / biotin-H3K9me3 peptide binding. Potency, µM (highest dose often 114 µM), inactives show at the top dose activity change, negative = inhibition, most hits filed as inhibitors. 390,000 compounds, 0.56% hits; further: nearly all actives have a fitted effect of over 70% in size
#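 AlphaScreen: HP1-beta (50 nM) preformed 30 min with biotin-H3(1-18)K9me3 peptide (50 nM) in PBS pH 7.4, 0.01% Tween-20. Compound added for 30 min at RT, then streptavidin donor/nickel chelate acceptor beads (10 ug/mL) for 30 min.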
# ALOX12 inh – blocks human arachidonate 12S-lipoxygenase | purified 12hLO, xylenol orange hydroperoxide absorbance | Potency, µM (series often up to 108 µM), for the others: at the top dose activity change, negative = inhibition, most hits filed as inhibitors | 580,000 compounds, 1.1% hits; further: on the % scale 0 is the no-effect control and ±100 the full control effect
# Target sequence (P18054 whole entry, looked up): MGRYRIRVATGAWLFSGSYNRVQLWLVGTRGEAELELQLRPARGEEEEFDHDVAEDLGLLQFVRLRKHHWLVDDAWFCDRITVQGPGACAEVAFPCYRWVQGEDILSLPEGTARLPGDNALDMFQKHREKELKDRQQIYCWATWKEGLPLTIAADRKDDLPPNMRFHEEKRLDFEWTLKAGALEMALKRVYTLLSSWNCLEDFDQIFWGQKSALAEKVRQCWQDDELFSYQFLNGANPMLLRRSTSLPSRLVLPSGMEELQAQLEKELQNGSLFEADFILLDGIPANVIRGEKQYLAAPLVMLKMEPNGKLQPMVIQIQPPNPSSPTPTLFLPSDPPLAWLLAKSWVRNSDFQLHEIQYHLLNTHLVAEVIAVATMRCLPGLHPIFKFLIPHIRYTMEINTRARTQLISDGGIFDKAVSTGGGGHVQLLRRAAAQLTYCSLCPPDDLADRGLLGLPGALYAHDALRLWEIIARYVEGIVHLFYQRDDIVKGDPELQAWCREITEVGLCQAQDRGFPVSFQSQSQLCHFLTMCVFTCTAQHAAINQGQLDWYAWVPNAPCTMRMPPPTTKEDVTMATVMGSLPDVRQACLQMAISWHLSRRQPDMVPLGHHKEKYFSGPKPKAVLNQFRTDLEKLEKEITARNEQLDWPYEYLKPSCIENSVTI
#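 Purified human 12hLO (150 nM final) in 25 mM Hepes, 0.01% Triton X-100, pH 7.0 was preincubated 15 min at room temperature with compound. Then 40 uM arachidonic acid was added, 30 min. Hydroperoxide was read by Fe-XO absorbance ratio 573/405 nm.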
# G9a inh – inhibitors of human histone lysine methyltransferase G9a; Q96KQ7; G9a H3K9 monomethylation, AlphaScreen, 2 h; Potency, µM (doses to about 102 µM), without a hit: top-dose activity, negative = inhibition, hits mostly inhibitors; 350,000 compounds, 8.8% hits; further: on the % scale 0 is the no-effect control and ±100 the full control effect; nearly all actives have a fitted effect of over 75% in size
#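 Enzyme 20 nM + cpd, 15 min RT; add b-H3K9 pep 500 nM / SAM 20 uM; 2 h RT; anti-H3K9me1 Ab 0.5 ug/mL + SA donor / anti-rabbit acceptor beads 20 ug/mL each, 10 min; AlphaScreen read.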
# BAZ2B inh – inhibitors of human BAZ2B bromodomain | Q9UIF8 | AlphaScreen BAZ2B-H3K14Ac peptide displacement | Potency, µM (series often up to 114 µM), without a hit: top-dose activity change, negative = inhibition, actives largely listed as inhibitors | 360,000 compounds, 4.4% hits | AID 504333; further: on the % scale 0 is the no-effect control and ±100 the full control effect; nearly all actives have a fitted effect of over 60% in size
#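 Multi-concentration screen (max 110 uM) measuring displacement of acetylated histone H3 peptide from BAZ2B by AlphaScreen, using 50 nM protein, 50 nM peptide and 10 ug/mL streptavidin donor plus Ni-chelate acceptor beads.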
# Numbers without * were called inactive; ? = inconclusive; / = not tested or not shown; [ ] = dose if it differs, or a comment. The call rests on the fitted dose curve; in most records, active means well fitted curve in the direction sought with a large enough effect; inconclusive means small, poorly fitted or top-dose-only effect, or another doubt; inactive means no such curve, though single readings can be large; an effect the other way counts as inactive or inconclusive. Potency means the concentration at half of the fitted maximal effect.
SMILES,Sfp PPTase inh,JMJD2A Tudor,HP1b chromo inh,ALOX12 inh,G9a inh,BAZ2B inh
O=C(Nc1cccs1)Nc1ccccc1Cl,44.7µM*,-17.4%,-3.9%,?,?,-8.0%
Cc1cccc(-n2cc[nH]c2=S)c1,56.2µM*,5.62µM*,11.0%,-11.6%,2.82µM*,-0.9%
COc1ccccc1C1=NS(=O)(=O)N(C)C(C(=O)N2CCN(C)CC2)=C1,/,/,/,0.5%,/,/
Cn1c(CNC(=O)c2cccc(C3CCNC3)c2)nc2ccccc21 (stereo unspecified),/,/,/,94.7%,/,/
CC(=O)Nc1cccc(NC(=O)Cc2nn(C)c(=O)c3ccccc23)c1,/,/,/,7.7%,/,/
CCOC(=O)c1c(C)oc2c1c(C=NC1CCS(=O)(=O)C1)c(O)c1ccccc12 (stereo unspecified),11.6%,-15.2%,16.8%,1.9%,-136.7%,-1.2%
COc1cc2cc(CN(Cc3nnnn3C3CCCC3)C3CCCC3)c(=O)[nH]c2cc1OC,5.8%,/,/,/,-2.4%[59 µM],-6.5%
Nc1nonc1-c1nc2ccccc2n1CC(=O)N/N=C/c1ccc(-c2ccccc2C(=O)O)o1,?,-7.5%[11.4 µM],7.7%,-9.3%,44.7µM*,50.1µM*
COCCNc1oc(-c2ccccc2C)nc1C#N,/,/,/,-3.9%,/,/
CCN1/C(=C2/SC(=S)NC2=O)Sc2ccccc21,-28.9%,-24.0%,53.2%,?,8.91µM*,-13.3%
O=C(NCc1ccccc1)NC1CC2CCC(C1)N2Cc1ccco1 (stereo unspecified),12.9%,-12.0%,27.3%,-0.9%,5.9%[59 µM],6.0%
C=CCOc1ccc(C2C(C(=O)c3cccs3)=C(O)C(=O)N2c2nnc(C)s2)cc1 (stereo unspecified),/,?,9.5%,?,/,/
Cc1ccc(NC(=O)Cc2c[nH]c3ccccc23)cc1S(=O)(=O)N1CCCCCC1,3.4%,-19.2%,27.6%,-6.9%,25.1µM*,-38.8%
CCOC(=O)c1c(-c2ccco2)csc1NC(=O)COC(=O)c1cnccn1,/,?,?,?,8.91µM*,50.1%
Cc1ccc(C2NNC(=O)C2NC(=O)c2ccccc2)cc1 (stereo unspecified),-11.2%,?,0.6%,25.1µM*,2.24µM*,-7.0%
CCCCCCCN1CCC(=O)N(CCO)CC1,2.8%,-6.3%,30.1%,-3.1%,8.7%,-2.0%
N#Cc1cc2c(nc1SCc1ccncc1)CCC2,50.1µM*,22.4µM*,9.8%,?,3.16µM*,3.5%
COC(=O)[C@@H]1Cc2ncn(C)c2CN1S(=O)(=O)c1ccc2ccccc2c1,/,/,/,0.0%[176 µM],/,/
CN(C)S(=O)(=O)c1cc(NC2CC(=O)N(c3ccc(F)cc3)C2=O)ccc1Cl (stereo unspecified),2.0%,-10.6%,45.1%,-9.9%,35.5µM*,-15.3%
Cn1c(=O)c2c(nc(SCC(N)=O)n2Cc2ccccc2)n(C)c1=O,/,/,/,0.0%,/,/
CC(Nc1nc(=S)nc(Nc2ccc(F)cc2)[nH]1)c1ccccc1 (stereo unspecified),44.7µM*,-26.2%,-11.4%,?,/,-13.5%
Cc1nc(C)c(CCNC(=O)c2ccc(C(F)(F)F)cc2)s1,-2.8%,-7.6%,21.1%,-2.1%,44.7µM*,4.5%
Nc1nc2c(ncn2-c2ccccc2)c(=O)[nH]1,/,0.0%,29.4%,8.6%,/,/
O=C(Nc1ccc(S(=O)(=O)Nc2ncccn2)cc1)C1=COCCO1,/,-22.1%,34.0%,-23.3%,31.6µM*,-6.3%
CCOC(=O)c1c(-c2ccc(C)cc2)csc1NC(=O)c1nc(SC(C)C)ncc1Cl,/,-17.0%,-12.3%,-22.7%,12.6µM*,-7.1%
SMILES,Sfp PPTase inh,JMJD2A Tudor,HP1b chromo inh,ALOX12 inh,G9a inh,BAZ2B inh
COc1ccc(Cl)cc1NC(=O)COC(=O)c1[nH]c(C)c(C(C)=O)c1C,/,/,/,22.1%,/,/
CC(C)c1nnc(C2CN(C(=O)C3(c4ccccc4)CC3)CC23CCOCC3)o1 (stereo unspecified),/,/,/,25.9%,/,/
Cc1ccc2nc(SCc3nc(-c4cccc(Cl)c4)no3)[nH]c2c1,/,/,/,-24.0%,/,/
S=C(NCc1ccco1)N1CCN(C/C=C/c2ccccc2)CC1,79.4µM*,?,-17.8%,1.3%,/,?
CC(C)C(=O)NC(c1ccc(N(C)C)cc1)c1c(O)ccc2ccccc12 (stereo unspecified),11.8%,-22.8%,60.1%,18.4%,2.24µM*,-25.8%
O=c1[nH]c2c(s1)C(c1ccco1)C1C3CCC(C3)C1S2 (stereo unspecified),44.7µM*,?,-13.4%,169.6%,7.94µM*,50.1µM*
COc1ccccc1C(=O)CSc1n[nH]c(N)n1,89.1µM*,-26.9%,43.1%,-2.6%,?,-5.6%
CCOc1ccccc1NC(=O)/C=C/c1ccc(S(=O)(=O)N2CCOCC2)cc1,/,-20.0%,9.3%,1.6%,50.1µM*,-3.6%
CCCC(C)NC(=O)c1c2c(nc3ccccc13)CCC2 (stereo unspecified),1.5%,-31.8%,9.5%,-24.9%,-42.8%,50.1µM*
O=C(Nc1ccc(Cl)cc1)OCCn1nnnc1C(c1ccccc1Cl)N1CCOCC1 (stereo unspecified),1.4%,35.5µM*,-17.6%,0.0%,11.5%[59 µM],-3.1%[57.1 µM]
CC1=C(C(=O)OC(C)C)C(c2ccc(Cl)cc2)N2C(CC(=O)N3CCCC3)=CSC2=N1 (stereo unspecified),/,/,/,28.5%,/,/
CNC(=O)c1nn(CN2CCN(Cc3cccc(C)c3)CC2)c(=O)c2ccccc12,/,/,/,0.5%,/,/
CC(=C/C(=O)O)/C=C/c1ccc(Cl)o1,?,-8.2%[11.4 µM],70.8µM*,?,11.2µM*,50.1µM*
CCCNC(=O)C1N(c2ccc(OC)cc2)C(=O)C12CCCCC2 (stereo unspecified),/,/,/,47.3%,/,/
Cc1ccc(S(=O)(=O)NC(=O)c2ccc(Br)o2)c(C)c1,13.6%,-9.7%,39.7%,-8.0%,-5.6%,1.0%
C/C(=N/NC(=O)c1ccc(Cl)s1)c1cccnc1,4.7%,-9.7%,36.8%,450.1%,1.9%,-27.8%
C=CCOc1ccc(CN(C)CC(=O)Nc2ccccc2[N+](=O)[O-])cc1,?,12.6µM*,?,22.0%,14.1µM*,/
O=C(c1ccc2c(c1)OCO2)N1CCC(c2nc3c(nnn3Cc3cccc(Cl)c3)c(=O)[nH]2)CC1,/,/,/,12.6µM*,/,/
C[C@@]1(O)CCN(C(=O)c2cc(C(F)(F)F)ccc2Cl)C[C@@H]1O,/,/,/,92.1%,/,/
Oc1cccc(C(=S)N2CCCCC2)c1,22.4µM*,-9.8%[11.4 µM],-23.3%,?,31.6µM*,-20.4%
O=C(O)CCC1CCN(c2cc(NC3CC3)ncn2)CC1,/,/,/,21.7%,/,/
O=C(CSc1cccc[n+]1[O-])c1cc2ccccc2o1,?,-35.2%,36.4%,/,?,?
COc1ccccc1C(=O)NCc1nnc2cc(-c3nc(C(C)C)no3)ccn12,/,/,/,46.3%,/,/
Nc1c(C(=O)c2ccc(Br)s2)oc2ccccc12,-18.9%,11.5%,32.4%,0.0%,44.7µM*,-3.1%
